Bioassay records: PubChem BioAssay, several laboratories
Shown are actives, neighbours in structure and some others; about 3.7% of the full set was active somewhere.
BoNT-A LC inh2: BoNT A light chain protease inhibition; hit rate 0.17% among 360,000; multiplex microsphere protease substrate cleavage, flow cytometry; inhibition, % at 10 µM; AID 588499; note: plate controls were buffer without enzyme for full effect and enzyme alone for no effect
Anthrax LF prot: blocks Bacillus anthracis lethal factor protease; P15917; inhibition, % at 10 µM; hit rate 0.12% among 360,000; multiplex microsphere protease cleavage assay, LF; AID 588501; note: plate controls were buffer without enzyme for full effect and enzyme alone for no effect
MazF activator: increases E. coli MazEF RNase cleavage of RNA; P0AE70; FAM/BHQ RNA-DNA oligo cleavage fluorescence, 5 h; activation, % at 20 µM; hit rate 0.32% among 350,000; AID 504720; in the data active = activation above about 50%
Target sequence (P0AE70 whole entry, looked up): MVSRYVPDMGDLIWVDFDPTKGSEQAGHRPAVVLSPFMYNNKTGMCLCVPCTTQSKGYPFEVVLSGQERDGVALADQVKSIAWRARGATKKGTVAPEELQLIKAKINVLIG
BoNT-F LC inh: blocks Botulinum neurotoxin F light chain protease; inhibition, % at 10 µM; Multiplex microsphere protease cleavage assay, flow cytometry; hit rate 0.22% among 360,000; in the data active = inhibition above about 35%, passing the limit was not always enough; inconclusive = no clear call, values can overlap the other calls; note: plate controls were buffer without enzyme for full effect and enzyme alone for no effect
Autofluor counter: counter-screen for toxin protease inhibitors: compound fluorescence; compound autofluorescence counterscreen, microsphere flow cytometry; hits give high values; fluorescence intensity (no concentration beside the values); hit rate 3.1% among 360,000; AID 624483; in the data active = fluorescence intensity above about 16000; inconclusive = no clear call, values can overlap the other calls
An asterisk follows results filed as active; u = inconclusive; x = no result given. Cut-off read from the data, not from the text of the source, unless noted: active = inhibition above about 30%; inconclusive = no clear call, values can overlap the other calls; inactive = below that.

SMILES | BoNT-A LC inh2 | Anthrax LF prot | MazF activator | BoNT-F LC inh | Autofluor counter
CCOC(=O)N1CCN(C(=O)c2cc3sccc3n2C)CC1 | 1 | -5 | -7 | 1 | 19772*
Cn1c(/C(C#N)=C(\O)c2ccc(S(=O)(=O)N3CCCCC3)cc2)nc2ccccc21 | 1 | -2 | 9 | 0 | 23146*
CC(C)OC(=O)Nc1ccc(Oc2c(F)c(F)c(F)c(F)c2F)cc1 | 0 | -2 | -4 | 3 | 2505
CCOCN(C(=O)Cn1c(CO)nc2ccccc21)c1c(C)cccc1CC | -1 | -2 | 0 | -2 | 21035*
CCOC(=O)C1=C(C)NC2=C(C(=O)C(C(=O)OCC)C(c3ccccc3OC)C2)C1c1ccccn1 (configuration not stated) | 0 | 0 | 2 | 2 | 2136
O=C(CSc1nnc2scc(-c3ccc(Cl)cc3)n12)NCc1ccc2c(c1)OCO2 | -2 | -1 | 3 | 1 | 24173*
Cc1csc(NC(=O)C2CCC(C)(C(=O)O)C2(C)C)n1 (configuration not stated) | -3 | -1 | 4 | -4 | 20359*
COc1cc(S(=O)(=O)Nc2ccccc2C)ccc1Cl | 0 | -3 | -5 | 3 | 2864
COc1ccc(NC(=O)c2[nH]c(C)c(C(C)=O)c2C)cc1 | -2 | -3 | 1 | -4 | 4240
COc1ccc(-c2nc3cc(NC(=O)Cc4ccc(OC)c(OC)c4)ccc3o2)cc1 | -1 | -3 | 11 | -3 | 16446*
N#CC1=C(N)Oc2n[nH]c(-c3ccc(F)cc3)c2C1c1cccc(OC(=O)N2CCOCC2)c1 (configuration not stated) | x | x | 4 | x | x
CC(=O)COc1ccc2c(C)c(C)c(=O)oc2c1 | 0 | -1 | -8 | -14 | 3591
O=C(Nc1cccs1)NC1CCCC1 | 0 | -1 | 6 | 1 | 3254
COc1ccccc1-c1nnc(SCC(=O)NC2CCCCC2)o1 | 0 | -11 | 4 | 2 | 4188
O=[N+]([O-])c1cccc2c(S(=O)(=O)N3CCOCC3)cccc12 | 0 | 5 | 13 | 16 | 3471
O=C(NCc1cccnc1)C1CCN(S(=O)(=O)c2cccs2)CC1 | -2 | 0 | 6 | -2 | 23889*
COc1ccc(CNc2nc3c(c(=O)n(Cc4ccc(F)cc4)c(=O)n3C)n2C)cc1 | u | -5 | -4 | -1 | 21752*
COc1cc(C(=O)Nc2nc3ccc(S(C)(=O)=O)cc3s2)cc(OC)c1C | 4 | 4 | -2 | 10 | u
CCn1c(SCC(=O)Nc2nccs2)nnc1-c1cc2cccc(OC)c2o1 | -1 | 8 | 0 | 5 | 8503
COc1ccc(N2CCN(C(=O)c3ccc(Cl)c(S(=O)(=O)N4CCOCC4)c3)CC2)cc1 | -1 | 5 | 7 | -4 | 3568
COc1ccc(C2CC(c3ccccc3Cl)Nc3ncnn32)cc1OC (configuration not stated) | -1 | -3 | 7 | -3 | 4876
COc1cccc(-c2csc(N3CCN(S(=O)(=O)c4ccc(F)cc4)CC3)n2)c1 | 2 | -7 | -5 | 1 | 21656*
Cc1ccc(-n2nc3c(c2NC(=O)c2c(-c4ccccc4Cl)noc2C)CS(=O)(=O)C3)c(C)c1 | u | -2 | 2 | -3 | 23658*
Cc1ccc(C(=O)NCc2ccc(N3CCN(C(=O)OC(C)(C)C)CC3)cc2)cc1 | u | -3 | -1 | -4 | 23049*
Cc1cccc(Nc2nc(N)nc(CN3CCN(c4ccccc4)CC3)n2)c1 | u | -3 | -1 | -5 | 23528*
SMILES | BoNT-A LC inh2 | Anthrax LF prot | MazF activator | BoNT-F LC inh | Autofluor counter
CN(CCC#N)C(=O)COc1ccc(Br)cc1Cl | 0 | 1 | -2 | -1 | 4401
CCOc1cc(NC(=S)Nc2ccccc2)c(OCC)cc1NC(=O)c1ccc(OC)cc1 | 6 | -12 | -3 | 9 | 18966*
CC(=O)Nc1ccc(SCC(=O)Nc2ccccc2N2CCOCC2)cc1 | 0 | 0 | 5 | -1 | 3687
O=C(Nc1ccc(C(=O)N2CCCC2)cc1)c1ccccc1F | -3 | -3 | 1 | -2 | 16849*
O=C(Nc1cc(C(F)(F)F)ccc1N1CCOCC1)c1cccc(F)c1 | 0 | -1 | 1 | 0 | 2713
COc1ccc2c(c1)C(=O)C1(CC2)OC1c1cccnc1 (configuration not stated) | -1 | 2 | 1 | -6 | 4353
CC(=O)Nc1ccc(S(=O)(=O)Oc2ccc(N3C(=O)C4CCCCC4C3=O)cc2)cc1 (configuration not stated) | u | -6 | -5 | -1 | 19304*
Cc1ccccc1NC(=O)C(C)OC(=O)CCC(=O)c1ccccc1 (configuration not stated) | 0 | -4 | -1 | 6 | 2931
CSc1nc2ncc3c(n2n1)CC1c2ccccc2CCN1C3=O (configuration not stated) | 1 | -2 | 2 | 0 | 9385
CC(C(=O)Nc1ccc(Cl)cc1)c1ncc(C(F)(F)F)cc1Cl (configuration not stated) | 1 | -1 | -11 | -2 | 20389*
C=CCn1c(=O)[nH]c2cc(C(=O)N3CCN(c4cc(C)ccc4C)CC3)ccc2c1=O | 0 | -2 | 8 | 2 | 16226*
CCn1c(=O)c2ccccc2n2c(SCC(=O)N3CCCc4ccccc43)nnc12 | -4 | -3 | -6 | -6 | 24095*
CCOC(=O)C(C(=O)OCC)=C1OC(=O)c2ccccc21 | 0 | -2 | 0 | -1 | 23965*
O=C(Nc1ccccc1)c1cc(-n2cnnc2)ccc1Cl | -3 | -6 | 1 | -21 | 9299
CCOC(=O)C1=CC[C@@H](c2ccccc2C(F)(F)F)N(S(=O)(=O)c2ccc(C)cc2)[C@H]1c1ccc(C#N)cc1 | 0 | -4 | x | 8 | 6142
O=C(NCc1ccccc1)Oc1cccc(Cl)c1 | 2 | 0 | 4 | 0 | 19856*
COC(=O)c1cc(NC(=O)CC2NC3CCCCC3NC2=O)cc(C(=O)OC)c1 (configuration not stated) | 1 | -9 | 4 | -2 | 22818*
COc1ccc(-c2ccc(SCC(=O)N3CCOCC3)nn2)cc1 | 1 | -3 | 3 | 6 | 22594*
CC(NC(=O)COC(=O)Cc1ccsc1)C1CC2CCC1C2 (configuration not stated) | -3 | -2 | 3 | -4 | 24292*
Cc1cc2cc(CNC(=S)Nc3ccc(OC(F)(F)F)cc3)ccc2n1C | 60* | -82 | 19 | -106 | 1752
CC(=O)c1sc2nc(-c3cccs3)cc(C(F)(F)F)c2c1N | 16 | 13 | 242* | 11 | 4089
CC(C)C(=O)N1CCN(c2ccc([N+](=O)[O-])cc2Cl)CC1 | 1 | 1 | 8 | -1 | 2288
CCN(CC)C(=O)CSc1nnc([C@H](CCSC)NC(=O)OC(C)(C)C)o1 | 0 | 3 | 6 | -3 | 4753
CC(C)OCCCNS(=O)(=O)c1ccc2c(c1)oc(=O)n2C | 0 | 5 | 2 | 0 | 5787
O=C1c2cccc(NCCCNCCO)c2C(=O)c2cccc(NCCCNCCO)c21 | 30* | -56 | -7 | -102 | 2093
CCOC(=O)N1CCN(C(=O)COc2ccc(S(=O)(=O)Nc3ccc(OCC)cc3)cc2)CC1 | u | -8 | 1 | -6 | 17078*
O=C(CNC(=O)c1ccccc1)OC(C(=O)O)c1ccc(F)cc1 (configuration not stated) | 0 | 3 | -1 | -11 | 3932
